RTF Ca sens act: cardiac RTF calcium sensitization | P19429+P45379 | IANBD-labeled TnC RTF fluorescence at EC20 calcium; 0% EC20 calcium, 100% full calcium | activation, % at 7.2 µM | 340,000 tested, 0.24% active;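 active = activation above the mean over all tested compounds plus 3 SD, cut at about 30% in these data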;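 note: rise in fluorescence read as greater calcium sensitivity of cardiac thin filaments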
E coli Lon inh: E. coli protease La inhibition; purified E. coli Lon protease, fluorescence polarization; 360,000 tested, 0.42% active; AID 602123; inhibition, % at 7.94 µM; in the data active = inhibition above about 13%, passing the limit was not always enough;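 note: 0% = enzyme with probe and DMSO and 100% = no enzyme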
LANA-H2B inh: blocks KSHV LANA binding to histone H2A/H2B; Q9QR71; cell-free LANA-H2A/H2B peptide, fluorescence polarization; inhibition, % (no concentration beside the values); 320,000 tested, 0.6% active; in the data active = inhibition mostly above about 10%, no sharp cut-off; inactive = mostly below about 6.7%
Cardiac RTF inh: cardiac RTF calcium desensitization; 340,000 tested, 0.12% active; AID 493244; inhibition, % at 7.15 µM; IANBD-labeled cardiac RTF, Ca2+ fluorescence;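 active = inhibition above the mean inhibition of all tested compounds plus 3 SD, cut at about 17% in these data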;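 note: assay run at fixed EC70 calcium of 1.6 mM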
LANA DNA inh: KSHV C-LANA DNA binding inhibition. MBP-C-LANA/FAM-LBS DNA binding, fluorescence polarization. inhibition, % at 9 µM. 340,000 tested, 0.078% active. AID 504423;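 active = highest replicate inhibition at or above 60% at 9 µM, even if other replicates fall short; inactive = all replicates below 60% inhibition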;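 note: 0% = neutral control wells and 100% = 4 µM acridine orange control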
Keap1-Nrf2 PPI: disrupts human Keap1 binding to Nrf2 peptide; Keap1 Kelch-Nrf2 peptide fluorescence polarization, 1536-well; inhibition, % at 9.4 µM; Q14145; 340,000 tested, 0.15% active; in the data active = inhibition above about 12%;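 note: human Keap1 Kelch domain with fluorescein labeled Nrf2 9mer peptide probe; 0% = neutral control wells and 100% = peptide positive control; higher means more block of Keap1 binding to Nrf2 peptide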
Target sequence (Q14145 whole entry, looked up, the tested form may be a part): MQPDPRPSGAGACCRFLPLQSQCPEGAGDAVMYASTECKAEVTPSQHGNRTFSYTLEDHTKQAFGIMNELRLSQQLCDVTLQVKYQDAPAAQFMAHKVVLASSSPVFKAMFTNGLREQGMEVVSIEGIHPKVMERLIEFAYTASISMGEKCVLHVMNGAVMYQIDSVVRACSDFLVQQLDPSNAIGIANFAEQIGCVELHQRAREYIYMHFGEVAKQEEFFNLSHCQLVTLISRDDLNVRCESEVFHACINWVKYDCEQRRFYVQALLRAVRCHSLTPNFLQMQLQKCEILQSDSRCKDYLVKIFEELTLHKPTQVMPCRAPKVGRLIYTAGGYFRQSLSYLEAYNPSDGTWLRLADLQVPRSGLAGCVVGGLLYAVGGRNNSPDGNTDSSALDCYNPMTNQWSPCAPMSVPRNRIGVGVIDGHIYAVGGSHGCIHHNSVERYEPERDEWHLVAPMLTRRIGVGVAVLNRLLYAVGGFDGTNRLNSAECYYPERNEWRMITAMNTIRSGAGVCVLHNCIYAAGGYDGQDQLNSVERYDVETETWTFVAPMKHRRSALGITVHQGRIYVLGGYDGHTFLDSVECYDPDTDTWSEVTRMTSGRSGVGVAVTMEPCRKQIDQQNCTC
* = called active by the depositor; i = inactive; x = no result shown; + = active, no number. Hits are enriched below; roughly 1.3% of the tested compounds scored in any of these assays.

SMILES	RTF Ca sens act	E coli Lon inh	LANA-H2B inh	Cardiac RTF inh	LANA DNA inh	Keap1-Nrf2 PPI
O=c1cc(-c2ccccc2Cl)oc2ccc([N+](=O)[O-])c(O)c12	-5	6	-2	-4	0	-5
CCN(CC)c1nc2ccccc2[nH]c1=O	8	-12	1	-6	2	1
CC(=O)Nc1ccc2c(O)cc(S(=O)(=O)O)cc2c1	1	-24	x	-5	12	1
CCOC(=O)C(=O)Cc1cccnn1	-1	10	x	-9	72*	2
C=CC[C@H](CC(=O)NCCO)C(=O)N[C@H](C)COC(=O)[C@@H](CC=C)Cc1ccc(F)cc1	3	-6	14*	1	1	-3
CCOC(=O)C1=C(Cc2ccc(OC)cc2)C(=O)c2ccccc2C1=O	10	28*	x	-34	0	-8
CCOC(=O)c1c(C)[nH]c(C(=O)OCC(=O)N2CCN(S(=O)(=O)c3ccc(C)cc3C)CC2)c1C	2	-2	122*	2	1	1
CCOc1cc(C(=S)N2CCCC2)ccc1OCc1ccccc1	0	2	9.2*	-8	-1	3
C=CCn1c(SCC(=O)N2c3ccccc3Sc3ccccc32)nnc1-c1ccco1	-6	2	23*	-2	-2	-4
Cc1nn(C)c(C)c1S(=O)(=O)N(CC(=O)Nc1ccc2c(c1)OCO2)c1ccc(C(C)C)cc1	-6	16*	1	0	1	1
O=C(Nc1ccccc1)OCc1cc(-c2ccccc2Cl)on1	-3	-3	31*	-1	-2	-2
CN(C)C1(CNC(=O)C2CCC(=O)N(Cc3ccc(Cl)cc3)C2)CCCCC1 (stereo unspecified)	6	1	11*	-10	-1	2
Cn1cc(S(=O)(=O)NC2CCCCCC2)c(=O)n(C)c1=O	-2	2	-7	-3	0	-3
O=C(c1ccccc1Cl)N1CCN(Cc2ccc3c(c2)OCO3)CC1	0	-2	0	-2	2	-6
Cc1c(CC(=O)O)c(=O)oc2cc(OCc3ccc(Cl)cc3)ccc12	-2	4	44*	-1	-1	-2
Nc1ccc(-c2c3ccc(=O)cc-3oc3cc(O)ccc23)cc1C(=O)O	+	-117	38*	i	110*	26*
CCCCN(C)C(=O)Cn1cnc2sc(C)c(S(=O)(=O)N3CCN(c4ccccc4OC)CC3)c2c1=O	-5	8	3	-3	0	-5
O=C(OCCNC(=O)c1cc2ccccc2oc1=O)c1cccnc1	6	0	50*	4	-1	-5
COCCCNC(=O)c1csc([C@H]2C[C@H](O)[C@@H](CO)O2)n1	x	-9	x	x	x	x
CCN(CC)C(=O)c1ccc(/C=C/c2c[nH]c3ccccc23)[n+](C)c1	140*	i	-48	-143	-43	-181
CCOC(=O)/C(=C/C=C1\Sc2cc(OCC)c(OCC)cc2N1CC)C(C)=O	534*	i	-22	i	-92	-460
CC[C@]12CCCN3CCc4c(n(c5ccccc45)C(=O)C1)[C@@H]32	0	-4	-2	12	-1	-1
O=C(CCc1ccccc1)NNC(=O)COc1ccccc1Cl	-2	8	0	-4	-1	2
CCSc1ncc(Cl)c(C(=O)Nc2ccc(S(=O)(=O)Nc3ncccn3)cc2)n1	4	-6	1	-8	1	4
CCOC(=O)CN1CCS(=O)(=O)CC1	5	0	-3	9	0	-5
SMILES	RTF Ca sens act	E coli Lon inh	LANA-H2B inh	Cardiac RTF inh	LANA DNA inh	Keap1-Nrf2 PPI
Cc1ccc(C)c(-n2cc(CNCCc3cnccn3)c(-c3ccccc3)n2)c1	0	39*	-1	-8	0	-3
c1ccc(-c2ccccc2OCCCN2CCCCCC2)cc1	-2	1	84*	2	-2	-3
CC(C)C(=O)Nc1nc2c(c(=O)[nH]1)CCCC2	x	9	-3	x	-2	-1
O=C(CN(Cc1ccc(Br)cc1)S(=O)(=O)c1ccccc1)NCC1CCCO1 (stereo unspecified)	-3	5	-9	-8	1	0
Cc1onc(-c2ccccc2)c1C(=O)NCC(O)c1ccccc1 (stereo unspecified)	0	5	4	4	-1	-3
COc1ccc(S(=O)(=O)N(C)C[C@H]2Oc3c(NS(=O)(=O)c4ccc(F)cc4)cccc3C(=O)N([C@H](C)CO)C[C@@H]2C)cc1	5	6	x	-7	1	-4
O=C(O)c1cccc2cccc(-c3c4ccc(=O)c(O)c-4oc4c(O)c(O)ccc34)c12	-44	11	x	79*	87*	7
N#C/C(=C\c1cccc(Br)c1)C(=O)N1CCCCC1	-5	-10	1	1	1	-16
O=C(CN1CCN(S(=O)(=O)c2cccc(Br)c2)CC1)NCCc1cccs1	-3	-17	-157	-1	-4	-5
CCCCOc1ccc2c(c1)/C(=C(\C(Cl)=C(Cl)Cl)[N+](=O)[O-])N2	-2	1	3	6	4	3
CCN(CC(=O)NC1CCCC1)S(=O)(=O)c1ccc(F)cc1	-3	-2	5	-5	-1	-5
Cc1nc2c(=O)[nH]c3ccccc3c2o1	9	15	-1	-5	-2	0
CC/C(=C(/CC)c1ccc(O)cc1)c1ccc(O)cc1	-4	-14	-1	18*	1	x
COc1ccccc1CNC(=O)COC(=O)c1cc(=O)c2ccccc2o1	-5	4	17*	0	-3	-2
COc1ccc(CN2CC[C@H]3C=CCc4cccc(c43)C2)cc1	-3	-3	7	-3	1	0
Cc1ccc(S(=O)(=O)N2CCN(C(=O)n3ccnc3)CC2)cc1	-4	-12	31*	1	1	-1
CCN(c1ccccc1)S(=O)(=O)c1cccc(C(=O)N(C)CCOc2ccccc2)c1	-12	-8	2	4	-2	1
